# Source: paper PMC11062922 (Nature Chemical Biology, 2023)
# Read-outs that look alike come from different tables or passages of the source.
# What was measured:
# Set-up in all cases: species or system human, MV4-11 + K-562 + COLO205 + SK-N-BE2 + OVCAR-8
# FER = details: read-out: apparent Kd, n = 1
# LATS1 = details: read-out: apparent Kd, n = 1
# MARK4 = details: read-out: apparent Kd, n = 1
# MYLK3 = details: read-out: apparent Kd, n = 1
# PLK4 = details: read-out: apparent Kd, n = 1
# PRKAA1 = details: read-out: apparent Kd, n = 1
# PRKAG1 = details: read-out: apparent Kd, n = 1
# PTK2B = details: read-out: apparent Kd, n = 1
# PTK2 = details: read-out: apparent Kd, n = 1
# STK10 = details: read-out: apparent Kd, n = 1
# CDK7 = details: read-out: apparent Kd, n = 1
# CDKL5 = details: read-out: apparent Kd; compound concentrations: 100 nM and 1000 nM (sheet 'Samples'), CATDS: 8.2845593333633408E-3; n = 1
# ERCC2 = details: read-out: apparent Kd, n = 1
# PIP4K2C = details: read-out: apparent Kd, n = 1
# PRKCD = details: read-out: apparent Kd, compound concentrations: 100 nM and 1000 nM (sheet 'Samples'), n = 1
# PRKCQ = details: read-out: apparent Kd, n = 1
# PRKD2 = details: read-out: apparent Kd, compound concentrations: 100 nM and 1000 nM (sheet 'Samples'), n = 1
# PRKD3 = details: read-out: apparent Kd, n = 1
# RPS6KA6 = details: read-out: apparent Kd, n = 1
# DYRK1A = details: read-out: apparent Kd, compound concentrations: 100 nM and 1000 nM (sheet 'Samples'), n = 1
# [1] = compound concentrations:100 nM and 1000 nM (sheet 'Samples')
structure (smiles),measurement,setting,value
CNC(=O)c1ccccc1Nc1nc(Nc2ccc(N3CCOCC3)cc2)ncc1Cl.Cl [GSK1576028A],potency estimated from few doses,FER; [1],484 nM
same,potency estimated from few doses,LATS1; [1],132 nM
same,potency estimated from few doses,MARK4; [1],1370 nM
same,potency estimated from few doses,MYLK3; [1],786 nM
same,potency estimated from few doses,PLK4; [1],13.4 nM
same,potency estimated from few doses,PRKAA1; [1],629 nM
same,potency estimated from few doses,PRKAG1; [1],461 nM
same,potency estimated from few doses,PTK2B; [1],41.8 nM
same,potency estimated from few doses,PTK2; [1],8.08 nM
same,potency estimated from few doses,STK10; [1],681 nM
CCn1c(-c2nonc2N)nc2c(C#CCN)ncc(OCCCN)c21.O=C(O)C(F)(F)F [GSK561866B],potency estimated from few doses,"LATS1; compound concentrations: 100 nM and 1000 nM (sheet 'Samples'), CATDS: 0.187665654048491",38.9 nM
O=C1N=C(NCCc2ccc(Cl)cc2)S/C1=C\c1ccc2ncccc2c1 [RO4498479-000],potency estimated from few doses,"CDK7; compound concentrations: 100 nM and 1000 nM (sheet 'Samples'), CATDS: 2.4350372788697498E-2",119 nM
same,potency estimated from few doses,CDKL5,909 nM
same,potency estimated from few doses,"ERCC2; compound concentrations: 100 nM and 1000 nM (sheet 'Samples'), CATDS: 2.1515421316076401E-2",142 nM
same,potency estimated from few doses,"FER; compound concentrations: 100 nM and 1000 nM (sheet 'Samples'), CATDS: 1.93209734431329E-2",166 nM
same,potency estimated from few doses,"LATS1; compound concentrations: 100 nM and 1000 nM (sheet 'Samples'), CATDS: 9.9630845977556094E-3",560 nM
same,potency estimated from few doses,"MARK4; compound concentrations: 100 nM and 1000 nM (sheet 'Samples'), CATDS: 9.5723230975851108E-3",617 nM
same,potency estimated from few doses,"MYLK3; compound concentrations: 100 nM and 1000 nM (sheet 'Samples'), CATDS: 6.6633165686717103E-3",2040 nM
same,potency estimated from few doses,"PIP4K2C; compound concentrations: 100 nM and 1000 nM (sheet 'Samples'), CATDS: 8.2219500153899797E-3",930 nM
same,potency estimated from few doses,"PLK4; compound concentrations: 100 nM and 1000 nM (sheet 'Samples'), CATDS: 1.52584065926915E-2",242 nM
same,potency estimated from few doses,"PRKAA1; compound concentrations: 100 nM and 1000 nM (sheet 'Samples'), CATDS: 1.37789233680672E-2",289 nM
same,potency estimated from few doses,"PRKAG1; compound concentrations: 100 nM and 1000 nM (sheet 'Samples'), CATDS: 1.32160889121976E-2",312 nM
same,potency estimated from few doses,PRKCD; CATDS: 7.1591971083295198E-3,1490 nM
same,potency estimated from few doses,"PRKCQ; compound concentrations: 100 nM and 1000 nM (sheet 'Samples'), CATDS: 7.7984631053202198E-3",1100 nM
same,potency estimated from few doses,PRKD2; CATDS: 8.2429468538409798E-3,923 nM
same,potency estimated from few doses,"PRKD3; compound concentrations: 100 nM and 1000 nM (sheet 'Samples'), CATDS: 8.1476846710640503E-3",956 nM
same,potency estimated from few doses,"PTK2B; compound concentrations: 100 nM and 1000 nM (sheet 'Samples'), CATDS: 1.6323674836543501E-2",216 nM
same,potency estimated from few doses,"PTK2; compound concentrations: 100 nM and 1000 nM (sheet 'Samples'), CATDS: 1.5270520713179201E-2",242 nM
same,potency estimated from few doses,"RPS6KA6; compound concentrations: 100 nM and 1000 nM (sheet 'Samples'), CATDS: 1.4642324519722799E-2",260 nM
same,potency estimated from few doses,"STK10; compound concentrations: 100 nM and 1000 nM (sheet 'Samples'), CATDS: 8.8639953478003106E-3",751 nM
Cc1ccc2c(-c3ccncc3)c(-c3ccc(F)cc3)nn2c1.Cl [GW461484A],potency estimated from few doses,CDK7; [1],288 nM
same,potency estimated from few doses,ERCC2; [1],214 nM
same,potency estimated from few doses,FER; [1],259 nM
same,potency estimated from few doses,PIP4K2C; [1],1560 nM
same,potency estimated from few doses,PLK4; [1],428 nM
same,potency estimated from few doses,PRKAA1; [1],773 nM
same,potency estimated from few doses,PRKAG1; [1],560 nM
same,potency estimated from few doses,PRKD3; [1],2110 nM
same,potency estimated from few doses,PTK2B; [1],354 nM
same,potency estimated from few doses,PTK2; [1],462 nM
same,potency estimated from few doses,RPS6KA6; [1],248 nM
CCn1c(-c2nonc2N)nc2c(C#CC(C)(C)O)nc(OCCNC)cc21.Cl [GSK949675A],potency estimated from few doses,LATS1; [1],401 nM
same,potency estimated from few doses,PRKCQ; [1],1680 nM
Cn1ncc2c(N)ncnc21 [SKF-18267],potency estimated from few doses,"CDK7; compound concentrations: 100 nM and 1000 nM (sheet 'Samples'), CATDS: 5.5514862333248096E-3",667 nM
same,potency estimated from few doses,DYRK1A; CATDS: 3.77369052298554E-3,1560 nM
same,potency estimated from few doses,"FER; compound concentrations: 100 nM and 1000 nM (sheet 'Samples'), CATDS: 5.4218087868892397E-3",697 nM
same,potency estimated from few doses,"LATS1; compound concentrations: 100 nM and 1000 nM (sheet 'Samples'), CATDS: 3.8471015452543802E-3",1480 nM
same,potency estimated from few doses,"MARK4; compound concentrations: 100 nM and 1000 nM (sheet 'Samples'), CATDS: 3.8950662850455102E-3",1430 nM
same,potency estimated from few doses,"MYLK3; compound concentrations: 100 nM and 1000 nM (sheet 'Samples'), CATDS: 3.9686163384318402E-3",1360 nM
same,potency estimated from few doses,"PLK4; compound concentrations: 100 nM and 1000 nM (sheet 'Samples'), CATDS: 4.9790098691835901E-3",821 nM
same,potency estimated from few doses,"PRKAG1; compound concentrations: 100 nM and 1000 nM (sheet 'Samples'), CATDS: 6.4543335305036397E-3",512 nM
same,potency estimated from few doses,PRKCD; CATDS: 3.5352355938645099E-3,1880 nM
same,potency estimated from few doses,"PRKCQ; compound concentrations: 100 nM and 1000 nM (sheet 'Samples'), CATDS: 3.4517086035176399E-3",2030 nM
same,potency estimated from few doses,PRKD2; CATDS: 4.0514258518823199E-3,1290 nM
same,potency estimated from few doses,"PRKD3; compound concentrations: 100 nM and 1000 nM (sheet 'Samples'), CATDS: 4.0252223893410396E-3",1320 nM
same,potency estimated from few doses,"PTK2B; compound concentrations: 100 nM and 1000 nM (sheet 'Samples'), CATDS: 7.2672167282142302E-3",423 nM
same,potency estimated from few doses,"PTK2; compound concentrations: 100 nM and 1000 nM (sheet 'Samples'), CATDS: 4.9483549300151902E-3",831 nM
same,potency estimated from few doses,"RPS6KA6; compound concentrations: 100 nM and 1000 nM (sheet 'Samples'), CATDS: 7.1387563408407901E-3",435 nM
same,potency estimated from few doses,"STK10; compound concentrations: 100 nM and 1000 nM (sheet 'Samples'), CATDS: 3.6177977688347301E-3",1760 nM
CCn1c(-c2nonc2N)nc2c(C#CC(C)(C)O)nc(OC[C@@H](N)c3ccccc3)cc21 [GSK938890A],potency estimated from few doses,DYRK1A; CATDS: 4.9269048258553202E-2,2060 nM
same,potency estimated from few doses,"LATS1; compound concentrations: 100 nM and 1000 nM (sheet 'Samples'), CATDS: 6.3165054409109203E-2",513 nM
